Sampled rows, rich in hits. Any-hit rate of the full collection: about 11%.
HCV inh: HCV inhibition; Huh7.5.1 HCVcc-Cre infection, luciferase reporter, 44 h; Potency, µM (series often up to 41.8 µM), for the others: at the highest dose activity change, negative = inhibition, actives largely listed as inhibitors; 340,000 tested, 3.4% active; AID 651820; note: % is set by controls: 0 for no effect and ±100 for the full control effect
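HCVcc-Cre virus at an moi near 0.5 was added right after compound to cells cultured 4 h from seeding (1,000 cells/well). Luciferase activity was determined 44 h later, 15 min after substrate addition at RT.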
Pf growth 48h: inhibits P. falciparum growth in the first generation, 48 h; P. falciparum luciferase growth in erythrocytes, 48 h; Potency, µM (highest dose often 28.7 µM), for inactives: at the top dose activity change, negative = inhibition, actives largely listed as inhibitors; 310,000 tested, 5.9% active; AID 504832; note: % is set by controls: 0 for no effect and ±100 for the full control effect
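Read-out is firefly luciferase luminescence from an integrated reporter in P. falciparum, so falling signal marks reduced parasite growth. Infected erythrocytes were at 2% hematocrit and 0.1% parasitemia (final) in Albumax-supplemented RPMI 1640.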
Vaccinia mCherry: inhibitors of vaccinia virus infection (mCherry reporter signal); 310,000 tested, 0.63% active; Vaccinia virus mCherry reporter infection, fluorescence; Potency, µM (highest dose often 36.5 µM), for inactives: at the highest dose activity change, negative = inhibition, usual class: inhibitors; calls by dose curve; tested in A549 cells; note: % is set by controls: 0 for no effect and ±100 for the full control effect; nearly all actives have a fitted effect of over 35% in size
Pf growth 96h: P. falciparum growth inhibition at 96 hour, primary screen for plastid delayed-death inhibitors | 320,000 tested, 6.9% active | Potency, µM (highest dose often 28.7 µM), without a hit: at the highest dose activity change, negative = inhibition, most hits filed as inhibitors | P. falciparum luciferase reporter growth, 96 h; note: % is set by controls: 0 for no effect and ±100 for the full control effect
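Luminescence readout: decreased luciferase signal marks inhibited growth of reporter-expressing P. falciparum in infected red cells (2% hematocrit, 0.05% parasitemia final), exposed to compound two generations (96 h, 37 C, 5% CO2).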
Vaccinia Venus: vaccinia inhibition (Venus reporter) | Vaccinia virus Venus reporter expression, fluorescence | AID 720580 | 330,000 tested, 0.46% active | Potency, µM (highest dose often 36.5 µM), for inactives: top-dose activity change, negative = inhibition, hits mostly inhibitors; calls by dose curve; tested in A549 cells; note: % is set by controls: 0 for no effect and ±100 for the full control effect; nearly all actives have a fitted effect of over 30% in size
NS1 function inh: inhibitors of influenza NS1 protein function; Potency, µM (top dose mostly 46.1 µM), without a hit: at the highest dose activity, positive = more growth; 270,000 tested, 0.4% active; AID 2326; calls by dose curve; note: actives are rising curves; nearly all actives have a fitted effect of over 50% in size
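Read-out: OD600 growth recovery of NS1-expressing budding yeast. Cells grown overnight at 30C in -URA glucose medium, washed, resuspended and diluted 1:100 in 2% galactose assay medium, pH 6.0. Same strain lacking NS1 served as positive control.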
Active calls of the source: *. Unless noted, calls come from the whole dose curve; as a rule, active = well fitted inhibition curve with a large enough effect; inconclusive = small, poorly fitted or top-dose-only effect, or another doubt; inactive = no such curve, though single readings can be large or run the other way. Potency is the fitted concentration of half-maximal effect.

How did Cc1cccc([N+](=O)[O-])c1NC(=O)CN(Cc1ccccc1)Cc1ccccc1 do in these assays?
HCV inh: inconclusive; Pf growth 48h: inconclusive; Vaccinia mCherry: inactive; Pf growth 96h: 8.3µM*; Vaccinia Venus: -20%; NS1 function inh: -6%

Results for CCSC1=NC2(CCCCC2)Nc2sc3c(c21)CCCC3 ?
HCV inh: inconclusive; Vaccinia mCherry: -9%; Pf growth 96h: 2.6µM*; Vaccinia Venus: -22%; NS1 function inh: -2%

Results for CCN(CCCNC(=O)CN(C)S(=O)(=O)c1cccc2nsnc12)c1cccc(C)c1 ?
HCV inh: inconclusive; Pf growth 48h: inconclusive; Vaccinia mCherry: inactive; Pf growth 96h: 8.3µM*; Vaccinia Venus: -17%; NS1 function inh: -8%

Results for CC(C)C[C@H](NC(=O)NCc1ccc(Cl)cc1)C(=O)O ?
HCV inh: 16%; Pf growth 48h: -5%; Pf growth 96h: -4%; Vaccinia Venus: 5%; NS1 function inh: inconclusive

Results for O=C(C[n+]1cccc(CNC(=O)c2ccc(OC(F)F)cc2)c1)Nc1cc(C(F)(F)F)ccc1Cl ?
HCV inh: inconclusive; Pf growth 48h: 1.7µM*; Vaccinia mCherry: -18%; Pf growth 96h: 0.93µM*; Vaccinia Venus: -8%; NS1 function inh: 5%

What do the screens show for `O=C1CC(=O)N(c2ccc(Cl)cc2)C(=O)N1`?
HCV inh: -4%; Pf growth 48h: -2%; Vaccinia mCherry: -1%; Pf growth 96h: 61%; Vaccinia Venus: 9%; NS1 function inh: 27%

Results for Oc1c(Br)cc(Br)cc1CNn1cnnc1 ?
HCV inh: 18%; Pf growth 48h: -11%; Vaccinia mCherry: inactive; Pf growth 96h: inconclusive; Vaccinia Venus: 0%; NS1 function inh: -1%

How did COc1ccc(OC)c(NC(=O)CN2C(=O)C3(OCCCO3)c3ccccc32)c1 do in these assays?
HCV inh: -17%; Pf growth 48h: -27%; Pf growth 96h: 5.2µM*; NS1 function inh: 1%

Results for CCOC(=O)c1cnc(SC)nc1Oc1cccc(NS(=O)(=O)c2ccc(Cl)cc2)c1 ?
HCV inh: -4%; Pf growth 48h: -19%; Vaccinia mCherry: -18%; Pf growth 96h: inconclusive; Vaccinia Venus: -6%; NS1 function inh: 2%

Results for Cc1c(C(=O)OC2CCCCCC2)[nH]c2c1C(=O)CC(c1ccc(Cl)cc1)C2 (stereo unspecified) ?
Vaccinia mCherry: -9%; Vaccinia Venus: -10%

What do the screens show for `CN(c1ccccc1)S(=O)(=O)c1ccc(Cl)c(C(=O)Nc2ccccc2N2CCOCC2)c1`?
HCV inh: 11µM*; Pf growth 48h: inconclusive; Vaccinia mCherry: -24%; Pf growth 96h: inconclusive; Vaccinia Venus: -11%

Results for FC(F)(F)c1cccc(-c2nnn3c2nc(NC2CCCCC2)c2ccccc23)c1 ?
Vaccinia mCherry: -18%; Vaccinia Venus: -11%

What do the screens show for `CC1CCN(C(=O)CSc2nnc3c(n2)[nH]c2ccc(F)cc23)CC1`?
HCV inh: 7%; Pf growth 48h: 1.7µM*; Vaccinia mCherry: 3%; Pf growth 96h: inconclusive; Vaccinia Venus: -1%; NS1 function inh: 2%

What do the screens show for `CN(C)c1cccc(CNC(=O)c2ccc3nc([C@H]4C[C@H](O)[C@@H](CO)O4)[nH]c3c2)c1`?
Vaccinia mCherry: -1%; Vaccinia Venus: -7%

What do the screens show for `FC(F)(F)c1ccc(CN2C[C@@H]3C(c4ccc(C(F)(F)F)cc4)C4(c5cccnc5)CC3(C4)[C@H]2c2ccccc2)cc1` (stereo partly specified)?
HCV inh: 10%; Pf growth 48h: 2.1µM*; Vaccinia mCherry: -4%; Pf growth 96h: 2.1µM*; Vaccinia Venus: -29%; NS1 function inh: 4%

How did CN1CCCN=C1/C=C/c1cccs1 do in these assays?
Pf growth 48h: 15%; Vaccinia mCherry: inactive; Pf growth 96h: -17%; Vaccinia Venus: 1%; NS1 function inh: 5%

What do the screens show for `O=c1c2ccccc2c(-c2ccccc2)nn1-c1cc(Cl)ccc1[N+](=O)[O-]`?
HCV inh: inconclusive; Pf growth 48h: 8.3µM*; Vaccinia mCherry: -10%; Pf growth 96h: inconclusive; Vaccinia Venus: -19%; NS1 function inh: 16%

Results for CCOC(=O)C1(CCCc2ccccc2)CCN(C(=O)c2cnc(C)cn2)CC1 ?
HCV inh: -18%; Pf growth 48h: inconclusive; Vaccinia mCherry: inactive; Pf growth 96h: 22%; Vaccinia Venus: -18%; NS1 function inh: -7%

Assay outcomes from PubChem.
